Source: PubChem BioAssay
TrxR1 substrate: substrates of rat thioredoxin reductase 1; O89049; purified TrxR1 substrate turnover, NADPH consumption readout; Potency, µM (doses to about 114 µM), inactives show top-dose activity change, negative = substrate turnover; hit rate 0.01% among 390,000; further: potency means the concentration at half of the fitted maximal effect; on the % scale 0 is the no-effect control and ±100 the full control effect; nearly all actives have a fitted effect of over 50% in size
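Rat TrxR1, dispensed at 90 nM, was prereduced with 400 uM NADPH (final) for 5 min at ~22 deg C, then incubated with compound 15 min before 400 uM selenite. A first-read NADPH fluorescence drop versus no-compound background flagged substrates.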
mIDH1 inhibitor: human IDH1 R132H inhibition. O75874. IDH1-R132H enzyme, NADPH consumption, diaphorase/resazurin fluorescence. Potency, µM (highest dose often 76.6 µM), for inactives: at the top dose activity change, negative = inhibition, hits mostly inhibitors. hit rate 0.093% among 390,000. AID 602179; further: potency means the concentration at half of the fitted maximal effect; on the % scale 0 is the no-effect control and ±100 the full control effect; nearly all actives have a fitted effect of over 65% in size
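IDH1-R132H (0.5 ug/mL dispensed) in pH 7.5 Tris buffer was preincubated 30 min with compound, then given a substrate mix of 0.016 mM NADPH and 2 mM alpha-KG for 80 min at room temperature; remaining NADPH was read by diaphorase/resazurin fluorescence.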
Apoferritin bind: binds horse apoferritin like a general anesthetic | apoferritin/1-aminoanthracene competitive binding, fluorescence | Potency, µM (series often up to 77.5 µM), inactives show at the highest dose activity change, negative = displacement, most hits filed as inhibitors | hit rate 0.074% among 350,000 | AID 485281; further: potency means the concentration at half of the fitted maximal effect; on the % scale 0 is the no-effect control and ±100 the full control effect; nearly all actives have a fitted effect of over 20% in size
Target sequence (P02791 2-175 limits assumed): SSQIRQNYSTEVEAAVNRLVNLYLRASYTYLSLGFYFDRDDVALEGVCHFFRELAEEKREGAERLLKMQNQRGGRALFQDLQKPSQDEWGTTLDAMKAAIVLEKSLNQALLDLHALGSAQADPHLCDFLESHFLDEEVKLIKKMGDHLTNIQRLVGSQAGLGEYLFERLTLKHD
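Concentration-response curves derived by four-parameter Hill fitting of normalized fluorescence, where compounds displaced 1-AMA from 10 uM horse apoferritin following a brief 10 min room-temperature incubation; propofol titration acted as positive control.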
TrxR1 inh-1: inhibitors of rat thioredoxin reductase 1. Potency, µM (top dose mostly 114 µM), for inactives: top-dose activity change, negative = inhibition, hits mostly inhibitors. AID 588453. recombinant rTrxR1, NADPH fluorescence consumption, selenite substrate. hit rate 1% among 390,000. O89049; further: potency means the concentration at half of the fitted maximal effect; on the % scale 0 is the no-effect control and ±100 the full control effect; nearly all actives have a fitted effect of over 65% in size
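Rat TrxR1 (90 nM in the dispensed reagent) was pre-reduced with 400 uM NADPH for 5 min at room temperature, then incubated with compound for 15 min. After 400 uM selenite was added, NADPH fluorescence (Ex 340/Em 450 nm) was followed for 8 min.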
PKM2 act: PKM2 (human) enzyme activation; P14618; purified PKM2, Kinase-Glo ATP luminescence, activation; response scale: 0% is enzyme alone, no compound; Potency, µM (titrated, usually from 57.5 µM), inactives show at the top dose activation, hits mostly activators; hit rate 0.34% among 260,000; further: potency means the concentration at half of the fitted maximal effect; on the % scale 0 is the no-effect control and ±100 the full control effect; nearly all actives have a fitted effect of over 55% in size
Target sequence (P14618 whole entry, looked up): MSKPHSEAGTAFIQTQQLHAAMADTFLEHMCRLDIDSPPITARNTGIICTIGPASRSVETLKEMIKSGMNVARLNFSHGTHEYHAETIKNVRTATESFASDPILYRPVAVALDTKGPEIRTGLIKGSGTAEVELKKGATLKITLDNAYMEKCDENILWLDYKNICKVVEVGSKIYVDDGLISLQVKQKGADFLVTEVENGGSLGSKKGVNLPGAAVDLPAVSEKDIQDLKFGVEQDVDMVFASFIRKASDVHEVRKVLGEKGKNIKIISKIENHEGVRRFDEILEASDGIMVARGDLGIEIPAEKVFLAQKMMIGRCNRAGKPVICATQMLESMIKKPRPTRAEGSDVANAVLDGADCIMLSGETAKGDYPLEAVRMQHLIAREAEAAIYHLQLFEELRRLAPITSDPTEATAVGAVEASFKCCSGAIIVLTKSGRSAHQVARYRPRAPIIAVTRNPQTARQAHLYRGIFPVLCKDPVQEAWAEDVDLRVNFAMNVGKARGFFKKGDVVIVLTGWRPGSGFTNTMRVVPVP
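Purified hPK-M2 (>95%) run at intermediate activity with 0.1 mM ADP and 0.5 mM PEP in 50 mM imidazole pH 7.2, KCl, MgCl2; 1 h room temperature. ATP formed read by Kinase-Glo luminescence; normalized to uninhibited and no-enzyme controls.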
GALK inh: inhibitors of human galactokinase. P51570. Purified GALK, Kinase-Glo residual ATP luminescence. Potency, µM (top dose mostly 57.5 µM), for the others: at the highest dose activity change, negative = inhibition, most hits filed as inhibitors. hit rate 0.007% among 270,000. AID 1868; further: potency means the concentration at half of the fitted maximal effect; on the % scale 0 is the no-effect control and ±100 the full control effect
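ATP-depletion format; final 35 uM ATP, 100 uM D-galactose, 5 nM enzyme; pH 8.0 HEPES/Mg2+ buffer; 60 min RT; luminescence read 10 min after detection reagent.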
GR inh: inhibits human glutathione reductase in TrxR1 counterassay; shares compounds with TrxR1 inh-1; purified GR, DTNB reduction absorbance 405 nm kinetic; activity change, negative = inhibition, % at 57.1 µM; 55 tested, under 10 active
TrxR1 inh-2: validation of rat thioredoxin reductase 1 inhibitors; shares compounds with TrxR1 inh-1; recombinant TrxR1, NADPH fluorescence consumption, selenite substrate; Potency, µM, actives largely listed as inhibitors; hit rate 50% among 55; AID 652023
TrxR1 insulin: inhibits TrxR1-driven insulin reduction | shares compounds with TrxR1 inh-1 | TrxR1 Trx-coupled insulin reduction, NADPH absorbance 340 nm | Potency, µM | hit rate 20% among 55 | AID 652037;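 active means compounds with a measured potency under 100 micromolar; inconclusive means filed, but no rule given; inactive means potency at or above that, or unmeasurable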
TrxR1 inh-3: rat thioredoxin reductase 1 inhibition, DTNB assay; shares compounds with TrxR1 inh-1; purified TrxR1, DTNB reduction, A412; Potency, µM; hit rate 90% among 55; AID 652256;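 active means a half-inhibiting concentration could be measured and was below 100 µM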
Resorufin autofl: interferes with resorufin fluorescence in IDH1 counter-screen; 750 tested, under 10 active; Resorufin detection reagent fluorescence interference, cell-free; inhibition of signal, % at 51.2 µM; shares compounds with mIDH1 inhibitor;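 further: 0% = wells with normal resorufin and full inhibition = wells lacking resorufin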
WT IDH1 inh: wild-type IDH1 (human) inhibition counterscreen; shares compounds with mIDH1 inhibitor; WT IDH1 enzyme, NADPH diaphorase/resazurin fluorescence; Potency, µM (series often up to 115 µM), for inactives: at the top dose activity change, negative = inhibition, usual class: inhibitors; hit rate 9% among 750; AID 623995;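 further: potency means the concentration at half of the fitted maximal effect; 0% = full WT IDH1 enzyme control and full inhibition = no enzyme wells; nearly all actives have a fitted effect of over 55% in size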
IDH1 R132H conf: mutant IDH1 (human) inhibition, confirmed. shares compounds with mIDH1 inhibitor. IDH1 R132H enzyme, NADPH diaphorase/resazurin fluorescence. Potency, µM (titrated, usually from 76.6 µM), for inactives: at the highest dose activity change, negative = inhibition, usual class: inhibitors. hit rate 83% among 750; further: potency means the concentration at half of the fitted maximal effect; nearly all actives have a fitted effect of over 50% in size
An asterisk follows results filed as active; ? = inconclusive; · = no result given; [ ] = remark or other dose. In the library only some 1.3% were active in any assay of this set; here they are far more common. Unless noted, the call rests on the fitted dose curve; in most records, active means well fitted curve in the direction sought with a large enough effect; inconclusive means small, poorly fitted or top-dose-only effect, or another doubt; inactive means no such curve, though single readings can be large; an effect the other way counts as inactive or inconclusive.

SMILES	TrxR1 substrate	mIDH1 inhibitor	Apoferritin bind	TrxR1 inh-1	PKM2 act	GALK inh	Resorufin autofl	WT IDH1 inh	IDH1 R132H conf	others
CC(C)=CCCN1CCC(NC(=O)C(O)(c2ccccc2)C2CCCC2)CC1 (stereo unspecified)	·	·	-1%	·	·	·	·	·	·
Cc1ccc(C[n+]2c(-c3ccc(C)cc3)cc(-c3ccc(C)cc3)cc2-c2ccc(C)cc2)cc1	63%	40µM*	·	7%	·	·	0	12%	22µM*
COC1(C)CC(c2ccccc2)c2c(c3ccccc3oc2=O)O1 (stereo unspecified)	·	·	5%	·	·	·	·	·	·
CCOC(=O)c1cccc(NC(=O)c2cnc(N3CCCCC3)c3ccccc23)c1	4%[57.1 µM]	-10%	230%	40%[57.1 µM]	·	·	·	·	·
CC1(O)CCC2C3CCC4=CC(=O)CCC4=C3C=CC21C (stereo unspecified)	-8%[2.29 µM]	-10%	·	-10%[2.29 µM]	·	·	·	·	·
Clc1ccc(C(c2ccc(Cl)cc2)n2cc[n+](CC(OCc3ccc(Cl)cc3Cl)c3ccc(Cl)cc3Cl)c2)cc1 (stereo unspecified)	-4%[57.1 µM]	18µM*	·	?	·	·	-8	?	7.9µM*
CC(=O)[C@H]1CC[C@H]2[C@@H]3CC=C4C[C@@H](OS(=O)(=O)O)CC[C@]4(C)[C@H]3CC[C@]12C	4%	40µM*	·	8%	·	·	10	-2%	40µM*
O=C1NC(=O)N(c2ccccc2)C(=O)/C1=C/c1ccc2c(c1)Cc1ccccc1-2	·	·	-23%	·	8%	7%	·	·	·
CCc1ccc(N2C(=O)NC(=O)/C(=C\c3cccn3CCOc3ccc(C(C)C)cc3)C2=O)cc1	-1%	-5%	-17%	-10%	25%	-3%	·	·	·
O=C1NC(=O)N(Cc2ccccc2Cl)C(=O)/C1=C/c1cccs1	7%	-5%	-15%	?	?	0%	·	·	·
COc1ccc(CCNC(=O)c2ccc3c(c2)CCN3S(=O)(=O)c2ccc(C)cc2)cc1OC	0%	-8%	77%	31%	·	·	·	·	·
CN1C(=O)/C(=C/c2ccc(N3CCCCCC3)o2)C(=O)NC1=S	-3%	5%	-2%	?	-21%	3%	·	·	·
C=C1C(=O)O[C@@H]2C[C@@H](C)[C@@H]3C=CC(=O)[C@@]3(C)[C@@H](OC(=O)CC(=O)O[C@H]3[C@@H]4C(=C)C(=O)O[C@@H]4C[C@@H](C)[C@@H]4C=CC(=O)[C@]43C)[C@H]12	3%	?	-9%	?	15%	-12%	9	-10%	?
c1ccc2c(c1)CN1CCCC1=N2	3%	1%	?	30%	·	·	·	·	·
CN1C(=O)/C(=C\c2ccc(N3CCCCCC3)cc2)C(=O)NC1=S	-2%	46µM*	-14%	20µM*	0%	7%	-12	-4%	22µM*
CCOc1ccccc1Oc1coc2cc(OC(=O)c3ccco3)ccc2c1=O	18%	?	-5%	15%	4%	-5%	-9	1%	28µM*
O=C1NC(=O)C(=Cc2ccc(-c3ccc(Cl)cc3)o2)C(=O)N1	7%[57.1 µM]	?	-20%	-60%	17%	·	3	2%	40µM*
CCCCOc1ccc(CC2C(=O)N(C)C(=O)N(C)C2=O)cc1	-8%	?	-11%	-9%	10%	4%	-1	114%	45µM*
Cc1nc2cc(C(F)(F)F)ccc2n1C1CCN(Cc2nnnn2Cc2ccc3c(c2)OCO3)CC1	-10%	?	?	0%	-1%	-2%	-4	14%	16µM*
O=C1C=CC2C3C(=O)N(c4ccccc4)C(=O)C3C1N2Cc1ccccc1 (stereo unspecified)	6%[11.4 µM]	-18%	·	3.5µM*	·	·	·	·	·	GR inh=-1;TrxR1 inh-2=?;TrxR1 insulin=17µM*;TrxR1 inh-3=1.5µM*
CC(=O)O[C@H]1C[C@@H]2CCC3C(CC[C@@]4(C)[C@H]3C[C@H]([N+]3(C)CCCCC3)[C@@H]4OC(C)=O)[C@@]2(C)C[C@@H]1[N+]1(C)CCCCC1 (stereo partly specified)	·	·	·	8%	·	·	·	·	·
